The values below come from PubChem BioAssay (EPA / NIEHS).

Read-out in test [1]: Monokine induced gamma interferon (MIG), CXCL9 (gene 4283)
The test can be described thus: BSK_SAg_MIG: BioMAP Diversity Plus: SAg Assay for Monokine induced gamma interferon (MIG) Biomarker Activity (AID 2283092). Particulars: primary human HUVEC with PBMC; actives raise or lower the signal. In short, it runs like this: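 Measures CXCL9 protein by ELISA in a human vascular primary-cell co-culture (umbilical vein endothelium with PBMC) 24 h after chemical addition. Activity is scored up or down from the DMSO control.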

The nature of test [2]: BSK_SAg_PBMCCytotoxicity: PBMC Cytotoxicity Assessment in the BioMAP Diversity Plus: SAg Assay (AID 2283093).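 Further: PBMC viability measured as Alamar Blue reduction fluorescence at 546/580 nm; fitted both ways against DMSO so a hit may be loss or gain of signal.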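 On AC50: PBMC superantigen activated with SEB plus TSST-1 one hour after compound addition.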 Particulars: primary human HUVEC with PBMC. In short, it runs like this:
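Alamar Blue reduction (6 h, 546/580 nm) reports PBMC cytotoxicity after 90 h superantigen activation (SEB, TSST-1; 20 ng/mL final each) with 1 h compound pre-treatment. Gain or loss of signal fitted versus DMSO.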

Read-out in test [3]: Interleukin-8 (IL8), CXCL8 (gene 3576)
The test can be described thus: BSK_SAg_IL8: BioMAP Diversity Plus: SAg Assay for Interleukin-8 (IL8) Biomarker Activity (AID 2283094). The conditions noted are these: primary human HUVEC with PBMC; actives raise or lower the signal. In short, it runs like this: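 Chemicals were dosed onto a human endothelial–PBMC co-culture, and IL-8 was quantified by ELISA after 24 h. Both increases and decreases were fitted relative to DMSO.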

The nature of test [4]: BSK_SAg_Proliferation: Cell Proliferation Assessment in the BioMAP Diversity Plus: SAg Assay (AID 2283095).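 Further: relative cell number as total protein by SRB absorbance in sub-confluent culture.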 The conditions noted are these: primary human HUVEC with PBMC. Put shortly: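 Absorbance of sulforhodamine B at 560 nm reports total protein in a human vascular endothelial/PBMC co-culture after 96 h chemical exposure. Gain or loss of signal is fitted in both directions against DMSO.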

Test [5] is described as follows: BSK_SAg_SRB: Viability Assessment in the BioMAP Diversity Plus: SAg Assay (AID 2283096).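 Further: cells read one day after compound addition; hits may be either gain or loss of signal compared with DMSO.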 Particulars: primary human HUVEC with PBMC. Put shortly: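 This overt-cytotoxicity endpoint quantifies protein in human endothelial/PBMC co-cultures at 24 h using SRB absorbance (560 nm) after trichloroacetic acid fixation. Values reflect signal change from the DMSO negative control, fitted bidirectionally.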

In test [6] the target is human CYP2A6, CYP2A6 (gene 1548) (UniProt P11509). Description: NVS_ADME_hCYP2A6: NovaScreen (NVS) CYP450-related Enzyme Activity (ADME) Assay for human CYP2A6 (AID 2283099; active means hit-call score of the fitted dose curve at least 0.9, where 1 is the maximum). In short, it runs like this: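 Insect-cell-expressed human CYP2A6 enzyme activity measured by fluorescence intensity 0.5 hour post-dosing. Compounds screened at 10 uM in duplicate, then hits tested singly in concentration series (max 20 uM); acetonitrile baseline.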
Chain of human CYP2A6, CYP2A6 (gene 1548) (P11509 whole entry, looked up): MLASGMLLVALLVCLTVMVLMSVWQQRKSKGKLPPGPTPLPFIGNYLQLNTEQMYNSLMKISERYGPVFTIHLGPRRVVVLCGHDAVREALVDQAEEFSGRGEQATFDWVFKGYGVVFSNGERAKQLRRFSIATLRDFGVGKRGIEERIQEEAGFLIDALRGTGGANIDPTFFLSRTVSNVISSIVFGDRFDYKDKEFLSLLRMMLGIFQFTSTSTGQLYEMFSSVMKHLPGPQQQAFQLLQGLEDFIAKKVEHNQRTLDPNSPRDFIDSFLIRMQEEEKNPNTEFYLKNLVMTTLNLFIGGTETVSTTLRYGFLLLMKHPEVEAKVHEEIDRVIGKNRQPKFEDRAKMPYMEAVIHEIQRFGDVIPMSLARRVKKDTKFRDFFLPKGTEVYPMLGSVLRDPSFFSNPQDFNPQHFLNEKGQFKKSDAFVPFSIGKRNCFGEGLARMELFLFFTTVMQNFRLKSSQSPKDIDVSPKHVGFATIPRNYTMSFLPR

The target of test [7] is human CYP1A2, CYP1A2 (gene 1544) (UniProt P05177). Description: NVS_ADME_hCYP1A2: NovaScreen (NVS) CYP450-related Enzyme Activity (ADME) Assay for human CYP1A2 (AID 2283102; active means hit-call score of the fitted dose curve at least 0.9, where 1 is the maximum;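 on AC50: potency for inhibition since loss of fluorescence marks reduced CYP1A2 activity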). In short, it runs like this: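 Fluorescence-intensity enzyme activity read-out, taken 0.5 h post-dosing, using insect-cell-derived recombinant CYP1A2 and specific fluorescent substrate. Acetonitrile served as negative control/baseline. Single-concentration duplicate screen at 10 uM, then concentration-response follow-up.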
Chain of human CYP1A2, CYP1A2 (gene 1544) (P05177 whole entry, looked up): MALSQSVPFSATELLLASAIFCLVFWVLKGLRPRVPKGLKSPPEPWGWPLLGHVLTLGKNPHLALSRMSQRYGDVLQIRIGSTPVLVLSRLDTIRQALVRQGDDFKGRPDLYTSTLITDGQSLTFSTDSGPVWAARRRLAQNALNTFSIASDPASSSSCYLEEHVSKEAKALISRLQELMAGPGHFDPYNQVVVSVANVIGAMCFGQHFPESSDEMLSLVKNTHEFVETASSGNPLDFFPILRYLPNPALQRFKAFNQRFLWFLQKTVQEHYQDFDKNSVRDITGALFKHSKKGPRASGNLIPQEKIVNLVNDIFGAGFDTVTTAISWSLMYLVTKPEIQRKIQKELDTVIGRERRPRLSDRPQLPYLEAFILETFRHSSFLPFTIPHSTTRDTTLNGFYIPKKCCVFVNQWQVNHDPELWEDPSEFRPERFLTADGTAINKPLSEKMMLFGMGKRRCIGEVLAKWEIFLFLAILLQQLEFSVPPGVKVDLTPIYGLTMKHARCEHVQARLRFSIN

The target of test [8] is human CYP2D6, CYP2D6 (gene 1565) (UniProt P10635). Description: NVS_ADME_hCYP2D6: NovaScreen (NVS) CYP450-related Enzyme Activity (ADME) Assay for human CYP2D6 (AID 2283107; active means hit-call score of the fitted dose curve at least 0.9, where 1 is the maximum). In short, it runs like this: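 Fluorescence intensity read 1 h post-dosing; insect-cell-expressed recombinant protein with fluorogenic substrate, no cells. Activity is scored as signal loss relative to acetonitrile baseline, first at a single 10 uM concentration in duplicate, then as concentration series for confirmed actives.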
Chain of human CYP2D6, CYP2D6 (gene 1565) (P10635 whole entry, looked up): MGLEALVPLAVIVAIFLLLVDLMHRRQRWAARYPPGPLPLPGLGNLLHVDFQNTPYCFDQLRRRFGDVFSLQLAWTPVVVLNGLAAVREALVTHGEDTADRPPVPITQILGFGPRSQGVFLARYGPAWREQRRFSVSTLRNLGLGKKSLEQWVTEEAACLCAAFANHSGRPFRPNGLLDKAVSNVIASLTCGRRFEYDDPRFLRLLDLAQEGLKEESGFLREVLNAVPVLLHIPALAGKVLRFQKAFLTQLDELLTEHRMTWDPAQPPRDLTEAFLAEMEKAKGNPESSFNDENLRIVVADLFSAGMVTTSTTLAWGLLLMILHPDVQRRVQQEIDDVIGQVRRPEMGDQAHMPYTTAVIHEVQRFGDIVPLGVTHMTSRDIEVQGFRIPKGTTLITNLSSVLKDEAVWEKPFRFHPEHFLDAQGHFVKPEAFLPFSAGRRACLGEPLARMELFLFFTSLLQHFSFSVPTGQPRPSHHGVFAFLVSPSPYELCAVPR

The target of test [9] is human CYP1A1, CYP1A1 (gene 1543) (UniProt P04798). Description: NVS_ADME_hCYP1A1: NovaScreen (NVS) CYP450-related Enzyme Activity (ADME) Assay for human CYP1A1 (AID 2283100; active means hit-call score of the fitted dose curve at least 0.9, where 1 is the maximum). Put shortly: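 Read-out: fluorescence intensity from enzymatic turnover of substrate by recombinant CYP1A1, loss of signal indicating inhibition. Incubation 1 h post-dose. Primary single-point 10 uM in duplicate; actives rerun singly with top concentration 20 uM.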
Chain of human CYP1A1, CYP1A1 (gene 1543) (P04798 whole entry, looked up): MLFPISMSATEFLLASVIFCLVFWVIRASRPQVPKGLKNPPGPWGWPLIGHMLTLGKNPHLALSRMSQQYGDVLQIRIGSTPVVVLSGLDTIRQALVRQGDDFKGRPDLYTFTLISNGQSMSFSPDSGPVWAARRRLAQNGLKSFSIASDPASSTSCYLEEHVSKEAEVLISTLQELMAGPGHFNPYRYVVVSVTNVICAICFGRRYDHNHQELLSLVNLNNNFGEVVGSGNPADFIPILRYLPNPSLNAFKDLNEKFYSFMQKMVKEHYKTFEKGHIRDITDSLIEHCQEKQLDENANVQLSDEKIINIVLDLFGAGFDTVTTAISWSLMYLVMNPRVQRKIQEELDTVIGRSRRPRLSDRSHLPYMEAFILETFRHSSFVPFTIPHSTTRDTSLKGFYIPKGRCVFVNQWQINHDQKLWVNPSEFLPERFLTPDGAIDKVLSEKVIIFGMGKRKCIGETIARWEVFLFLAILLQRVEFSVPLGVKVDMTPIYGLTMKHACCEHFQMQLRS

For orientation: AC50 means the concentration giving half of the maximal activity seen.

Results filed as inconclusive are left out. Calls of active or inactive are those of the source. How the source made its calls, unless noted: active means hit-call score of the fitted dose curve at least 0.9, where 1 is the maximum; inactive means score below 0.9.

Consider `CCCCOC(=O)C(C)Oc1ccc(Oc2ccc(C(F)(F)F)cn2)cc1` (stereo not given), for which the outcome in test [1], in test [2], in [3], in test [4] and in test [5] was inactive.

For the compound `CSC(=O)c1cccc2nnsc12`, the outcome in test [1], in test [2], in [3], in test [4] and in test [5] was inactive. The AC50 in test [6] was 1.22 µM (active); in test [7], 0.653 µM (active); in [8], 3.55 µM (active).

Turning to `CCSC(=O)N(CC(C)C)CC(C)C`, the result in test [2], in [3], in [4] and in test [5] was inactive.

As to `CC(=O)S[C@@H]1CC2=CC(=O)CC[C@]2(C)[C@H]2CC[C@@]3(C)[C@@H](CC[C@@]34CCC(=O)O4)[C@H]12`, the AC50 is 13.3 µM (active) in test [2], 11.1 µM (active) in [3], 13.7 µM (active) in test [4] and 22.7 µM (active) in [5].

For the compound `CC1(C)C(C=C(Cl)Cl)C1C(=O)OCc1cccc(Oc2ccccc2)c1` (stereo not given), the outcome in test [2] and in [3] was inactive. Besides, the AC50 in [4] is 14.8 µM (active); in [5], 5.14 µM (active).

On to `CCNc1nc(N)nc(Cl)n1`, for which the result in test [2], in test [3], in test [4] and in test [5] was inactive.

In the case of `CCOC(=O)[C@H](C)Oc1ccc(Oc2nc3ccc(Cl)cc3o2)cc1`, the outcome in test [2], in test [3], in test [4], in test [5] and in test [7] was inactive.

Regarding `COC(=O)c1c(Cl)nn(C)c1S(=O)(=O)NC(=O)Nc1nc(OC)cc(OC)n1`, the outcome in test [2], in test [3], in test [4] and in test [5] was inactive.

As for `Cc1nn(C)c(Oc2ccccc2)c1C=NOCc1ccc(C(=O)OC(C)(C)C)cc1`, the outcome in test [2] was inactive. The figures for the AC50 in test [3], in test [4] and in test [5] were 3.97 µM (active), 8.08 µM (active) and 20 µM (active), respectively.

For `S=C([S-])NCCNC(=S)[S-].[Mn+2]`, the AC50 was 25.5 µM (active) in test [2], 30 µM (active) in test [3], 8.4 µM (active) in [4] and 5.5 µM (active) in test [7]. The outcome in test [5] and in test [6] was inactive.

With `CCCN(CCC)C(=O)SCC`, the result in [2], in test [3], in [4] and in test [5] was inactive.

In the case of `CC(=O)[C@H]1CC[C@H]2[C@@H]3CCC4=CC(=O)CC[C@]4(C)[C@H]3CC[C@]12C`, the half-maximal activity concentration (AC50) in test [2] is 9.94 µM (active); in test [4], 28.8 µM (active); in [5] it was 4.21 µM (active). The result in test [3] was inactive.

On to `COCCO`, for which the result in test [2], in test [3], in test [4] and in test [5] was inactive.

Consider `COc1nc(C)nc(NC(=O)NS(=O)(=O)c2ccccc2OCCCl)n1`, for which the outcome in [2], in [3], in test [4] and in test [5] was inactive. Further, in test [8], the AC50 is 1.07 µM (active).

As for `COC(=O)CSc1cc(N=c2sc(=O)n3n2CCCC3)c(F)cc1Cl`, the outcome in [2], in [3], in [4], in test [5], in [9] and in test [7] was inactive.

Regarding `O=C(O)C1(C(=O)Nc2ccc(Cl)cc2Cl)CC1`, the result in test [2], in [3] and in test [5] was inactive. For the same compound, the AC50 in [4] was 12.3 µM (active).
